# Hits are enriched below; roughly 1.4% of the tested compounds scored in any of these assays.
# RecA splice inh: Mtb RecA intein splicing inhibitors, primary screen, biochemical, fluorescence, HTS; cell-free RecA intein splicing; AID 2221, 2009; Protein RecA (Mycobacterium tuberculosis (strain ATCC 25618 / H37Rv)), P9WHJ3; inhibition, % (test concentration not listed); actives 0.75% (n = 290,000); in the data active = inhibition above about 30%
# Target sequence (P9WHJ3 whole entry, looked up, canonical isoform): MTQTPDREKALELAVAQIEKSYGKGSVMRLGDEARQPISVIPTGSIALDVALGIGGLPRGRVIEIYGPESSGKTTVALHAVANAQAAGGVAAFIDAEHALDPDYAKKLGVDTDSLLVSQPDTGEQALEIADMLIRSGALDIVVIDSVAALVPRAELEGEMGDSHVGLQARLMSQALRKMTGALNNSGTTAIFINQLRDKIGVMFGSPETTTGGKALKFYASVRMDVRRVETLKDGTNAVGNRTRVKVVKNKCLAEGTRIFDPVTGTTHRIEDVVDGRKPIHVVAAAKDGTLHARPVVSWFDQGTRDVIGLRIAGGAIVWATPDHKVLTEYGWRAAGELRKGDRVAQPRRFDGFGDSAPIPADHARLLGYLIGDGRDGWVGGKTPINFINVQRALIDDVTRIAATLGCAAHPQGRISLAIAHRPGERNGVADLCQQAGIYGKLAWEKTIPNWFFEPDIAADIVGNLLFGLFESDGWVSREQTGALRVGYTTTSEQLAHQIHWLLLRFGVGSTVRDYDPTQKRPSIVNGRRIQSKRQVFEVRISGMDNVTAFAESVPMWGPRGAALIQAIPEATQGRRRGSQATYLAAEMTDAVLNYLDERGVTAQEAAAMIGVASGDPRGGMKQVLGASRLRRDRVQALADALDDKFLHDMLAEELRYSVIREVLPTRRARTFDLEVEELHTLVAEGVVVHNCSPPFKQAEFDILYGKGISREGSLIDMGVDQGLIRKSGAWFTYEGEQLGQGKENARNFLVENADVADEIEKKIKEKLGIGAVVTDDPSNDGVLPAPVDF
# Mtb hypoxia inh: PubChem AID 1159583. M. tuberculosis hypoxia-regulated fluorescent reporter, fluorescence. actives 0.1% (n = 300,000). fluorescence inhibition, % (no concentration beside the values); in the data active = fluorescence inhibition mostly above about 23%, no sharp cut-off; inactive = mostly below about 17%
# PrP UTR inh: inhibition of PrP 5' UTR reporter expression; cell-based PrP 5' UTR mRNA reporter, plate reader; inhibition, % (concentration not given with the values); actives 0.35% (n = 340,000); in the data active = inhibition above about 52%
# 3CLpro inhibitor: SARS-CoV 3CLpro protease inhibitors, primary screen, biochemical, quenched FRET; recombinant SARS-CoV 3CLpro, quenched FRET peptide cleavage; inhibition, % at 6 µM; actives 0.14% (n = 290,000); AID 1706, 2009; in the data active = inhibition above about 12%
# BJeLR viability: MLPCN primary cell-based screen for lethality selective to Ras in HRASV12 cells; BJeLR (HRASV12) viability, CellTiter-Glo ATP luminescence, 48 h; inhibition, % (test concentration not listed); actives 0.17% (n = 300,000); in the data active = inhibition above about 50%
# PrPC surface inh: inhibitors of human cell surface prion protein PrPC, primary screen, cell-based, TR-FRET; Major prion protein (Homo sapiens), P04156; TR-FRET read-out; inhibition, % at 13.8 µM; actives 0.43% (n = 370,000); in the data active = inhibition above about 24%
# GFP chromophore: counter-screen: blocks GFP chromophore formation, dose response, counter-screen, biochemical, fluorescence, homogeneous. shares compounds with RecA splice inh. cell-free GFP chromophore formation. EC50, µM. actives 83% (n = 2,100); call rule not given here
# Hits are given with their value; – = inactive; · = not tested or not shown.
SMILES,RecA splice inh,Mtb hypoxia inh,PrP UTR inh,3CLpro inhibitor,BJeLR viability,PrPC surface inh,GFP chromophore
Cc1cc(SCC(=O)NC2CCCCC2)nc2ccccc12,–,–,–,–,–,–,·
O=C1CCCCC=CCC(CC(=O)N(CCO)Cc2ccccc2)C(=O)NCC(c2ccccc2)O1 (stereo not given),·,–,·,·,·,·,·
C=COC(=O)CSc1nc(-c2cccs2)ccc1C#N,·,–,–,–,·,–,·
COc1ccc(CN(CCC(c2ccccc2)c2ccc(OC(C)C)cc2)C(=O)CCl)cc1OC (stereo not given),83,–,–,–,68,–,0.4
CC(=O)Oc1ccc2ccccc2c1C(NC(=O)Cc1ccccc1)c1ccc(Cl)cc1 (stereo not given),43.2,–,–,–,–,–,–
CC(CC(=O)Nc1cc(C)ccn1)=NNC(=O)c1ccc(C(C)(C)C)cc1,·,–,·,·,·,·,·
O=C(NN=CCCc1ccccc1)c1ccc(CN2c3cccc4cccc(c34)S2(=O)=O)cc1,·,–,·,·,·,·,·
S=C(NCCc1ccccc1)NN=Cc1ccccc1Cl,·,–,·,·,·,·,·
CN1CCN(c2ccc([N+](=O)[O-])cc2C(=O)N2CCOCC2)CC1,–,·,–,–,–,–,·
Cc1ccc(S(=O)(=O)/N=C2/C=C(C3C(=O)CC(C)(C)CC3=O)C(=O)c3ccccc32)cc1,84.7,·,–,–,–,–,9.92
COc1ccc(OC)c(C=NNC(=O)c2cc3c(ccc4ccccc43)o2)c1,·,–,·,·,·,·,·
CC1=NN(c2ccc(C)c(C)c2)C(=O)C1C(c1cccc(O)c1)C1C(=O)N(c2ccc(C)c(C)c2)N=C1C (stereo not given),95.3,–,–,–,–,–,0.905
c1ccc(-c2ccc(C3CCCN3)cc2)cc1 (stereo not given),90,–,–,–,–,–,–
COc1ccc(NCC(=O)NN=C(C)c2cc3ccccc3o2)cc1,·,–,·,·,·,·,·
COc1cc2c(cc1OC)-c1c(OC)c(OC)cc3c1C(C2)N(C)CC3 (stereo not given),71.0,·,–,–,–,–,4.33
N#CC1=C(N)Oc2n[nH]c(-c3cccs3)c2C1c1ccccc1C(=O)O (stereo not given),76,–,–,–,–,–,12
CC(C)(C)C1COC(=O)CCCC=CCC(CC(=O)NCCO)C(=O)N1 (stereo not given),·,–,·,·,·,·,·
COCc1[nH]nc2c1C(c1ccsc1)C(C#N)=C(N)O2 (stereo not given),64,–,–,–,–,–,35
O=S(=O)(CCSc1nc2ccccc2o1)c1nc2ccccc2s1,–,–,–,–,–,–,·
CCN(CC)S(=O)(=O)c1ccc(NN=C(C#N)C#N)cc1,37.9,·,–,–,–,–,26.9
N#CC1=C(N)Oc2n[nH]c(-c3cccs3)c2C1c1cccs1 (stereo not given),79,–,–,–,–,–,11
CN1CCN(c2ccc([N+](=O)[O-])cc2C(=O)c2ccc(Br)cc2)CC1,–,–,–,–,–,–,·
N#Cc1cccc(CN2CCC(=O)N(C(CO)Cc3ccccc3)CC2)c1 (stereo not given),·,–,·,·,·,·,·
c1coc(-c2nnc(-c3ccco3)nn2)c1,58.3,–,–,–,–,–,9.08
O=[N+]([O-])c1ccc(S(=O)(=O)c2cccc(C(F)(F)F)c2)nc1,50,–,–,·,–,·,30
SMILES,RecA splice inh,Mtb hypoxia inh,PrP UTR inh,3CLpro inhibitor,BJeLR viability,PrPC surface inh,GFP chromophore
NC(CCc1ccccc1)c1csc(NC(=O)NCCc2ccccc2)n1 (stereo not given),·,·,·,·,·,–,·
Cc1cc(C)n(CC(=O)NN=Cc2ccc(C)o2)n1,·,–,·,·,·,·,·
Cc1ccccc1C(=O)N1CCN(c2ccc(NC(=O)c3ccc([N+](=O)[O-])o3)cc2)CC1,·,–,–,–,–,–,·
COc1cc2c(cc1OC)-c1c3c(cc4c1[C@@H](C2)N(C)CC4)OCO3,43.7,·,–,–,–,–,21.1
COc1cccc(NC(=O)COC(=O)CCSc2ccccc2)c1,·,–,–,·,·,–,·
COc1ccc(NC(=O)NNC(=O)COc2ccc3ccccc3c2)cc1OC,–,–,–,–,–,–,·
CCS(=O)(=O)NCc1ccc2c(c1)cc(C)n2C,–,–,–,–,–,–,·
CCCc1[nH]nc2c1C(c1ccsc1)C(C#N)=C(N)O2 (stereo not given),66,–,–,–,–,–,29
CN1c2ccccc2C(C)(C)C12C=Nc1c(ccc3ccccc13)O2 (stereo not given),78.9,·,–,–,–,–,25.1
O=C1NC(=O)C(=Cc2ccccc2OCCOc2ccc([N+](=O)[O-])cc2)C(=O)N1,·,–,–,–,·,·,·
CCNC1=C(Cl)C(=O)c2ccccc2C1=O,76,–,–,–,–,–,33
CCOC(=O)c1cccc(-n2cccc2C=C2NC(=O)N(CC(=O)O)C2=O)c1,·,–,·,·,·,·,·
COC(=O)c1cccc(N2C(=O)C(Cl)=C(N3CCOCC3)C2=O)c1,68,–,–,–,–,–,5.2
COC(=O)C1=C(c2ccc(Cl)c(C(F)(F)F)c2)CC2CCC1N2C(=O)N1CCOCC1 (stereo not given),·,–,·,·,·,·,·
Cc1ccc(C=NNC(=O)c2cccc(S(=O)(=O)Nc3ccccc3Cl)c2)s1,·,–,·,·,·,·,·
COc1cnc(-c2ccccn2)nc1Oc1ccccc1,–,–,–,–,–,–,·
CC1=NN(/C(=N/c2nnc(C)s2)Nc2ccccc2)[C@H](c2ccc(C)cc2)S1,·,–,·,·,·,·,·
CN1CCN(C2=C(Cl)C(=O)N(c3ccc(Cl)c(Cl)c3)C2=O)CC1,67.9,–,–,–,–,·,2.29
CCOc1cc(C(c2c(C)[nH][nH]c2=O)c2c(C)[nH][nH]c2=O)ccc1O,96,–,–,–,–,–,1.1
Cc1nn(-c2ccccc2)c2c1C1(C(=O)N(C(C)C)c3ccccc31)C(C#N)=C(N)O2 (stereo not given),81,–,–,–,–,–,12
COc1cc(/C=C2/C(=O)N(c3ccc(C)c(C)c3)N=C2C)cc([N+](=O)[O-])c1O,42,–,–,–,–,–,21
CCOC(=O)[C@]12Cc3ccsc3C1N(Cc1ccccc1)C(=O)c1ccccc12 (stereo not given in full),·,–,·,·,·,·,·
CC1=CC(=Nc2c(C)n(C)n(-c3ccccc3)c2=O)C=CC1=O,56.7,·,·,–,–,·,26.9
O=C(O)CC1S/C(=N/N=C/c2ccc(-c3ccccc3[N+](=O)[O-])o2)NC1=O (stereo not given),43,·,–,–,–,–,17
COc1ccc(C(=O)Nc2ccc(N3CCOCC3)cc2)cc1S(=O)(=O)N1CCOCC1,·,–,–,·,·,–,·
